Compound activity: PubChem BioAssay, National Center for Advancing Translational Sciences (NCATS)
This is a sample that favours compounds with a hit; in the whole collection about 7.3% have one here.
uPA generation: cell surface uPA generation inhibition. cell surface uPA generation assay, qHTS. Potency, µM (top dose mostly 38.3 µM), for the others: top-dose activity change, negative = inhibition, most hits filed as inhibitors. 330,000 tested, 0.31% active. AID 540303; active = well fitted inhibition curve with a large enough effect; inconclusive = small, poorly fitted or top-dose-only effect; inactive = no such curve, though single readings can be large or run the other way; tested in mouse RAW 264.7 cells; note: % is set by controls: 0 for no effect and ±100 for the full control effect; nearly all actives have a fitted effect of over 55% in size
Rab9 prom act: Rab9 promoter activation; Huh7 Rab9 promoter-luciferase reporter, luminescence, 24 h; Potency, µM (highest dose often 9.22 µM), inactives show at the highest dose activation, negative = inhibition, usual class: activators; 320,000 tested, 2.8% active; AID 485297; note: % of control where 0% means no effect; nearly all actives have a fitted effect of over 60% in size
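Luminescence from Amplite-detected luciferase (10 minutes, ambient) reports Rab9 promoter activation. Before that, stable Rab9-luciferase Huh7 cells (1500/well, reduced-serum OP-MEM I plus 10% FBS) were exposed to compound for 24 hours at 37C.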
ELG1 genotoxic: genotoxicity induction in ELG1-luciferase HEK293T cells | HEK293T ELG1-luciferase reporter, luminescence, 16 h | Potency, µM (series often up to 46 µM), inactives show at the top dose activity change, positive = activation, most hits filed as activators | 330,000 tested, 1.3% active | AID 504466; note: % of control where 0% means no effect; nearly all actives have a fitted effect of over 60% in size
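Step 1: seed 2,000 HEK293T ELG1-luciferase cells per well. Step 2: add compound or DMSO, incubate 16 hr at 37 °C. Step 3: ONE-Glo, 30 min at room temperature, read luminescence.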
NPC1 prom act: NPC1 promoter activation | 320,000 tested, 2.4% active | Huh7 NPC1 promoter luciferase reporter, 24 h | AID 485313 | Potency, µM (top dose mostly 9.22 µM), for inactives: at the highest dose activation, actives largely listed as activators; note: % of control where 0% means no effect; nearly all actives have a fitted effect of over 60% in size
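Compounds in DMSO were transferred onto Huh7 NPC1-luciferase reporter cells pre-incubated 2 h; after 24 h at 37 °C, Amplite reagent was dispensed and luminescence recorded 10 min later.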
SMN2 splice enh: SMN2 splice variant enhancement; HEK293 SMN2-luciferase splicing reporter, luminescence, 30-36 h; Potency, µM (series often up to 46.1 µM), for the others: at the top dose activity change, positive = activation, most hits filed as activators; 210,000 tested, 2.8% active; AID 1458; note: % of control where 0% means no effect; nearly all actives have a fitted effect of over 55% in size
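qHTS luciferase splicing reporter: luminescence rises when SMN2 exon 7 is included in transfected HEK293 cells. Compound exposure lasted 30-36 h at 37C, with 4.5 mM final sodium butyrate as control, followed by a ONE-Glo read.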
FLuc counter: inhibits or activates purified firefly luciferase, miR-21 counter-screen | P08659 | purified FLuc, Km substrates, luminescence inhibition | Potency, µM (top dose mostly 57.5 µM), inactives show top-dose activity change, negative = inhibition, actives largely listed as inhibitors | 360,000 tested, 6.9% active;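 note: plate controls were vehicle for no effect and reference inhibitor for full effect; nearly all actives have a fitted effect of over 55% in size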
Target sequence (P08659 whole entry, looked up): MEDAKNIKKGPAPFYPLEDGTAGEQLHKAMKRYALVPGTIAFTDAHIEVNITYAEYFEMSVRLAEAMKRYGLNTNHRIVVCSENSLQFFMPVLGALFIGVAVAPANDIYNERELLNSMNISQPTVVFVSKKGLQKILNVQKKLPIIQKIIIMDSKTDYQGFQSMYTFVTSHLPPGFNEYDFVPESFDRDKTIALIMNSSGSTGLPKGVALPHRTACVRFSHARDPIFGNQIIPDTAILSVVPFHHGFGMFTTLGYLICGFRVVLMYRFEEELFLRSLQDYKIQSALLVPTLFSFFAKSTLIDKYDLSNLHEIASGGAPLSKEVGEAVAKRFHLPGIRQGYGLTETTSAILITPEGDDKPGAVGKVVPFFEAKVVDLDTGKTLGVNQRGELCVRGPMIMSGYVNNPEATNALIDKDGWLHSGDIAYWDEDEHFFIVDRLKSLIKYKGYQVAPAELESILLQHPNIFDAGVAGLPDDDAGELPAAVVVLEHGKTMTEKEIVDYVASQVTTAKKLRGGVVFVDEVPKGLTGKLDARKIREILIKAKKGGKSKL
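Biochemical qHTS of compounds, final roughly 60 µM downward over six points, against 10 nM purified firefly luciferase using Km concentrations of substrates (10 uM D-luciferin, 10 uM ATP) in Tris acetate pH 7.5 buffer; luminescence output.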
Active calls of the source: *; ? = inconclusive; · = no result given. Unless noted, calls come from the whole dose curve; as a rule, active = well fitted curve in the direction sought with a large enough effect; inconclusive = small, poorly fitted or top-dose-only effect, or another doubt; inactive = no such curve, though single readings can be large; an effect the other way counts as inactive or inconclusive. Potency is the fitted concentration of half-maximal effect.

SMILES	uPA generation	Rab9 prom act	ELG1 genotoxic	NPC1 prom act	SMN2 splice enh	FLuc counter
CCOC(=O)C1CCCN(c2nc3c(S(=O)(=O)c4ccc(Br)cc4)nnn3c3ccsc23)C1 (centres undefined)	·	·	·	·	·	1%
CCNc1ncc2nc(-c3cc(F)cc(F)c3)c(=O)n(-c3ccccc3)c2n1	·	·	·	·	-4%	·
COC(=O)c1ccc(CSc2nc(-c3ccccc3)cs2)o1	?	12%	12%	12%	2%	8.5µM*
Cc1c(C)c2cc3c(c(C)c2oc1=O)OCN(CCc1ccc(F)cc1)C3	·	·	·	·	5%	-4%
CCOC(=O)CC1CCCCN1C(=O)c1ccc2oc(CCc3ccccc3)nc2c1 (centres undefined)	0%	17%	2%	5%	·	?
O=C(Cc1ccc(Br)cc1)N1CCOCC1	3%	14%	-10%	3%	·	4%
CC(C)c1ccc(Nc2ncnc3onc(-c4ccc(F)cc4)c23)cc1	·	·	·	·	·	-9%
CC1CCC(NC(=O)CC(NC(N)=O)c2ccccc2Cl)CC1 (centres undefined)	-1%	11%	1%	14%	·	-3%
CC(C)NC(=O)CC1C(=O)N(Cc2ccccc2)C(C)c2nc3ccccc3n21 (centres undefined)	5%	-1%	-12%	-2%	-20%	3%
CC1=NN(C(N)=S)C(=O)C1N=Nc1ccc(F)cc1 (centres undefined)	-2%	3.5µM*	23µM*	2.5µM*	·	11µM*
O=C1OCCC1Sc1nnc(-c2ccc(Cl)cc2Cl)o1 (centres undefined)	-3%	-4%	-5%	0%	·	1.3µM*
O=C(Nc1nnc(-c2ccccc2F)s1)c1cccnc1	-4%	2µM*	?	2.2µM*	?	9.5µM*
Cc1cccc(NC(=O)c2sc(C)nc2C)c1	-1%	?	15%	?	?	24µM*
COc1ccc(/C=C/C(=O)OCC(=O)Nc2cccc(S(=O)(=O)NC3=NCCCCC3)c2)cc1	-7%	·	1%	·	·	·
COc1ccc(C(=O)NCc2nnc(SCC(=O)Nc3ccccc3OC)n2C)cc1	-10%	-6%	2%	-4%	6%	15µM*
O=C(NCCNc1ccccc1[N+](=O)[O-])c1cc(F)c(F)cc1Cl	-2%	?	?	?	·	19µM*
O=C(NC(=S)NC1CCN(Cc2ccccc2)CC1)c1ccc(F)cc1	-7%	-5%	0%	-1%	·	1%
Cc1cc(=O)[nH]c(N/N=C/c2ccccc2C(F)(F)F)n1	-5%	3%	5%	-6%	-3%	-3%
O=C(CSc1nnc(-c2ccccc2)o1)N1CCCC1	-1%	?	30%	?	·	?
O=C(CCNC(=O)c1ccco1)Nc1ccc(SC(F)F)cc1	-2%	2%	-1%	-4%	3%	-19%
COc1ccc(-c2cc3c(=O)n(CC(=O)NCCCN4CCC(N5CCCCC5)CC4)ncn3n2)cc1	-19%	22%	9%	?	·	11µM*
O=C(O)c1cc(-c2ccc3c(c2)OCO3)nc2ccc(Br)cc12	-14%	11%	5%	10%	7%	3µM*
CN(C(=O)Cn1cc(S(=O)(=O)Cc2ccccc2Cl)c2ccccc21)c1ccccc1	·	·	·	·	·	-2%
COc1ccc(/C=C/C(=O)NC(=S)Nc2ccc(S(=O)(=O)Nc3cc(C)on3)cc2)cc1	3%	-1%	4%	-7%	·	15µM*
CCOC(=O)C1CCCN(c2ncnc3c2cnn3-c2cccc(C)c2)C1 (centres undefined)	·	28%	?	24%	17%	24µM*
CCN(CC)c1ccc(NC(=O)c2cnn3c(C(F)F)cc(-c4ccccc4)nc23)cc1	·	·	·	·	-1%	?
CC(C)(C)c1ccc(C2=NC(=O)C(CC(=O)O)S2)cc1 (centres undefined)	0%	17%	0%	12%	·	1.7µM*
Nc1c(C(=O)c2ccccc2)sc2nsc(SCCN3CCOCC3)c12	-13%	?	9%	?	·	21µM*
